Data reported in PubChem BioAssay.
“And” between values parts separate entries of the source, which are not always exact repeats. Identical values can stand only once. The source made the active and inactive calls.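 Rule for the calls, unless noted: active = compounds whose cell count with miR-34 switched on is under 0.7 times the count with it off; inactive = the rest.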

Legend:
[1] = biological target: 6-phosphogluconate dehydrogenase, decarboxylating (Homo sapiens) (UniProt P52209); assay: 6PGD enzyme inhibitors, primary screen, biochemical, human, recombinant enzyme, NADPH absorbance (AID 1159550;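 active = at least 20% inhibition of 6-phosphogluconate dehydrogenase activity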); details: recombinant 6PGD, NADPH absorbance 341 nm; at 10 µM; stronger effect = higher value
[2] = sensitizers of A549 cells to miR-34 induction, primary screen, imaging, A549 dox-inducible miR-34, nuclei and caspase counts (AID 1347080); details: A549 miR-34 inducible, Hoechst nuclei count, 48 h
[3] = biological target: Mitogen-activated protein kinase 7 (Homo sapiens) (UniProt Q13164); assay: ERK5 transactivation activators in reporter cells, primary screen, cell-based, HTS (AID 1508626;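 active = luciferase signal above three times the same-plate solvent-only control wells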;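 note: luciferase driven by Gal4-ERK5 fusion binding five Gal4 sites before minimal TATA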); details: HeLa Gal4-ERK5 transactivation, 18 h, at 5 µM, stronger effect = higher value
[4] = viability rescue of complex I mutant cybrids, primary screen, cell-based, galactose medium, ATP luminescence (AID 1645843;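 active = z-score of at least 1.8 in each of two replicates, scored against plate mean and spread of sample wells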;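 note: positive z means more ATP and so rescue of galactose-driven cybrid death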); details: complex I mutant cybrid cells, 72 h, stronger effect = higher value
[5] = liver-stage malaria parasite growth inhibition, primary screen, cell-based, HepG2, luciferase luminescence, HepG2 viability (AID 624349; in the data active = parasite load remaining mostly below about 12%, no sharp cut-off; inactive = mostly above about 10%;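 note: 100% = mean of DMSO negative control wells on the same plate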); details: P. berghei liver stage in HepG2, luciferase luminescence, concentration not given here; parasite load remaining: stronger effect = lower value; viability: measured here: HepG2 viability without parasites
[6] = survival rescue of mitochondrial mutant cells in low glucose, primary screen, MELAS cybrids, Rieske KO mouse fibroblasts, CellTiter-Glo (AID 1508586;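 active = mean z-score across replicates of 1.96 or higher in either the MELAS or the Rieske mutant cell line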;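 note: z relative to plate mean and SD of compound and empty wells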)
[7] = biological target: NAD(+) hydrolase SARM1 (Homo sapiens) (UniProt Q6SZW1); assay: SARM1 TIR NADase inhibitors, cell lysate, NAD-Glo luminescence (AID 1508614;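 active = compound whose remaining NAD level is above about 45 nM, limit read from the data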;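 note: higher remaining NAD means stronger inhibition of SARM1 NADase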); details: SAM-TIR HEK293T lysate NADase, at 1 µM, stronger effect = higher value
[8] = LFS_MB_P medulloblastoma growth inhibition, cell-based, chromothripsis tumors, cisplatin or BGB combos (AID 1671449; in the data active = inhibition above about 80%;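 note: cells exposed for 96 hours; 0% = vehicle DMSO and 100% = killing by high DMSO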); details: LFS_MB_P medulloblastoma cells
[9] = HDN33 neuroblastoma growth inhibition, cell-based, chromothripsis tumors, cisplatin or BGB combos (AID 1671450; in the data active = inhibition above about 80%;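 note: cells exposed to compound for four days; 0% = vehicle DMSO and 100% = cell killing by high DMSO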); details: HDN33 neuroblastoma cells, stronger effect = higher value
[10] = ICB984 medulloblastoma cell growth inhibition, synergistic combos for chromothripsis tumors, cisplatin or BGB combos (AID 1671451; call rule not given here;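 note: cells exposed for 96 hours before readout; 0% = vehicle DMSO and 100% = killing by high DMSO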); details: ICB984 medulloblastoma cells, drug combinations, stronger effect = higher value
[11] = LFS_MB_1R medulloblastoma cell growth inhibition, synergistic combos for chromothripsis tumors, cisplatin or BGB combos (AID 1671452; in the data active = inhibition above about 80%;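 note: cells exposed for 96 hours before readout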); details: LFS_MB_1R medulloblastoma cells, stronger effect = higher value
[12] = HTB85 osteosarcoma cell growth inhibition, synergistic combos for chromothripsis tumors, BGB or cisplatin IC20 combos (AID 1671453; in the data active = inhibition above about 80%;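 note: cells exposed for 96 hours before readout; 0% = vehicle DMSO and 100% = high DMSO killing control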); details: HTB85 osteosarcoma cells, drug combinations, stronger effect = higher value
[13] = MDA-MB-436 breast carcinoma cell growth inhibition, synergistic combos for chromothripsis tumors, BGB or cisplatin combos (AID 1671458; call rule not given here;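 note: cells exposed for 96 hours; 0% = vehicle DMSO and 100% = killing by high DMSO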); details: MDA-MB-436 breast carcinoma growth inhibition, drug combinations, stronger effect = higher value
[14] = growth inhibition of BT084 medulloblastoma cells, cell-based, ICGC_MB145, cisplatin and BGB IC40 combos (AID 1671461; in the data active = inhibition above about 80%;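 note: cells exposed to drugs for 96 hours; 0% = vehicle DMSO and 100% = high DMSO full killing control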); details: drug combinations, stronger effect = higher value
[15] = growth inhibition of RCMB18 medulloblastoma cells, cell-based, cisplatin and BGB IC40 combos (AID 1671462; in the data active = inhibition above about 80%;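 note: cells exposed to compound for four days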); details: stronger effect = higher value
[16] = growth inhibition of CRL1545 osteosarcoma cells, cell-based, cisplatin and BGB IC20 combos (AID 1671464; in the data active = inhibition above about 80%;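 note: cells exposed to compound for 96 hours before readout; 0% = vehicle DMSO and 100% = high DMSO killing control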); details: stronger effect = higher value
[17] = hESC survival regulators, cell-based (AID 493140; call rule not given here;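 note: cells exposed to compounds for four days before counting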); details: human embryonic stem cell survival screen; stronger effect = higher value
[18] = stronger effect = lower value, cell number ratio, induced over uninduced
[19] = measured here: relative caspase fold change +Dox/-Dox
[20] = measured here: total cells with miR-34 induction, stronger effect = lower value
[21] = measured here: total cells without miR-34 induction
[22] = MELAS cybrid survival, CellTiter-Glo 48 h, stronger effect = higher value
[23] = Rieske KO mouse fibroblast survival, CellTiter-Glo 72 h
[24] = measured here: combination with BGB IC40, at 0.05 µM
[25] = measured here: with BGB IC20 combination, at 0.5 µM
[26] = measured here: with cisplatin IC20 combination, at 0.5 µM
[27] = measured here: combination with cisplatin, at 0.5 µM

Mitogen-activated protein kinase 7 (Homo sapiens), sequence (Q13164 whole entry, looked up, the tested form may be a part): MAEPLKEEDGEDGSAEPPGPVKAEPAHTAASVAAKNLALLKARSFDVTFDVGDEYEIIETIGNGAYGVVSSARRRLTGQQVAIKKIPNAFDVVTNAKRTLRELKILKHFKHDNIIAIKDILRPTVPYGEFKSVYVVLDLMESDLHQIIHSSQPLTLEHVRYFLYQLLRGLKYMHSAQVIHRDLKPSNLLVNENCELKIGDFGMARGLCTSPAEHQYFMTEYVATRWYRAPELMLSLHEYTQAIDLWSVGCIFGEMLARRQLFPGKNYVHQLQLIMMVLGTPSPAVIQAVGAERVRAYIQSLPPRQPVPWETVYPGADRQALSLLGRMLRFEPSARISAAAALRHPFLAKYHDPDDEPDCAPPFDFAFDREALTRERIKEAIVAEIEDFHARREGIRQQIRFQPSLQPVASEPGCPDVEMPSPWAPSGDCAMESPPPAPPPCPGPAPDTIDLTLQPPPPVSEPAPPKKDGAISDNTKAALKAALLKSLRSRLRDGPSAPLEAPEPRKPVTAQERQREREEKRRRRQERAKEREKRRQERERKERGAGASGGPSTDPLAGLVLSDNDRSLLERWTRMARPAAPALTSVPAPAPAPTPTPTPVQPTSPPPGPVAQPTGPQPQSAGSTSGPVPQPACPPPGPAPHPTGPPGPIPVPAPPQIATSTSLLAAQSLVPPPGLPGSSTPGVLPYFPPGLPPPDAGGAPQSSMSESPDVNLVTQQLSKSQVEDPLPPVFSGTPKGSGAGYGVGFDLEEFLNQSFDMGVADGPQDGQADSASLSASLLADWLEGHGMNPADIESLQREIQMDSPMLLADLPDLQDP
6-phosphogluconate dehydrogenase, decarboxylating (Homo sapiens), sequence (P52209 whole entry, looked up): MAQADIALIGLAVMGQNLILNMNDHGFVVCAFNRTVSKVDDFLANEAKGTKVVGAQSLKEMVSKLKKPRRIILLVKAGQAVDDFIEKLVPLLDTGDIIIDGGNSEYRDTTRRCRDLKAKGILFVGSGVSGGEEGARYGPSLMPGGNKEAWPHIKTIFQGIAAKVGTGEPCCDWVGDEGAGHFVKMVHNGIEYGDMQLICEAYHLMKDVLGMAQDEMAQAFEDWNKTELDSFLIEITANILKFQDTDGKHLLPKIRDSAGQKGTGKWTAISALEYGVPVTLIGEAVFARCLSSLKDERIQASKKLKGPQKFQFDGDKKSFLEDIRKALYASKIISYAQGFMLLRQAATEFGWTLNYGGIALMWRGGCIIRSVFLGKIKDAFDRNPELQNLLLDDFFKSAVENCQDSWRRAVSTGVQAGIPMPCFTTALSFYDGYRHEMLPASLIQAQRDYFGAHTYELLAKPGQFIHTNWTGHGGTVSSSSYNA
NAD(+) hydrolase SARM1 (Homo sapiens), sequence (Q6SZW1 whole entry, looked up): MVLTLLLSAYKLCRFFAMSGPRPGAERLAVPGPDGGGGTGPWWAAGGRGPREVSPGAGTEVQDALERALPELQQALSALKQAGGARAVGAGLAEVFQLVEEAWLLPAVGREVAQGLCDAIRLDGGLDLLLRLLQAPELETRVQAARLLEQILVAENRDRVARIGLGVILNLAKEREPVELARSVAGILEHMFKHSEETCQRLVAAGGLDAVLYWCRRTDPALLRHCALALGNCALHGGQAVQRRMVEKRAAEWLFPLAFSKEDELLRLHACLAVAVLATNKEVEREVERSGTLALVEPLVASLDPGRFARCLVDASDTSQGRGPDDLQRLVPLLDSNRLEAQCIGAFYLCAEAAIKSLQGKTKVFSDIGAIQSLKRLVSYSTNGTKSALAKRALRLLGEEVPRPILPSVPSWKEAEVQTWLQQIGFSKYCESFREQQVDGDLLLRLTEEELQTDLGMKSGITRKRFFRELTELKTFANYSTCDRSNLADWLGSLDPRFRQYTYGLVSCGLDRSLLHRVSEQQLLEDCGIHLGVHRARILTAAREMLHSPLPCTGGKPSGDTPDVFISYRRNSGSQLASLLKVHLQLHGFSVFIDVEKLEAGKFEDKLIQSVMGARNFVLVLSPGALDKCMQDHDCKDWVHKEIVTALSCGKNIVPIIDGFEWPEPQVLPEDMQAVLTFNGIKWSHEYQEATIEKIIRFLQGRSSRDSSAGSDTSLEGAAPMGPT

SMILES: CC(=O)NCCc1c[nH]c2ccc(O)cc12
- inhibition [1]: 8.58% (inactive)
- fold change [2, 18]: 1.02 (inactive)
- fold change [2, 19]: 1.87
- cell count [2, 20]: 10700
- cell count [2, 21]: 10400
- luciferase signal [3]: 32 AU (inactive)
- z-score [4]: 0.08 (inactive)

SMILES: CC(=O)O[C@H]1C(=O)[C@@]2(C)[C@H]([C@H](OC(=O)c3ccccc3)[C@]3(O)C[C@H](OC(=O)[C@H](O)[C@@H](NC(=O)c4ccccc4)c4ccccc4)C(C)=C1C3(C)C)[C@]1(OC(C)=O)CO[C@@H]1C[C@@H]2O
- parasite load remaining [5]: 52.9% (inactive) and 35% (inactive)
- viability [5]: 43.2% and 79%
- inhibition [1]: 17.9% (inactive)
- fold change [2, 18]: 0.873 (inactive) and 1.02 (inactive)
- fold change [2, 19]: 1.16 and 1.19
- cell count [2, 20]: 1550 and 2180
- cell count [2, 21]: 1780 and 2140
- z-score [6, 22]: -1.19 (inactive) and -2.08 (inactive)
- z-score [6, 23]: 0.25 and 0.578
- remaining NAD [7]: 10 nM (inactive)
- luciferase signal [3]: 36 AU (inactive)
- z-score [4]: -0.295 (inactive)

SMILES: CN(C)c1nc(N)c(C(=O)N=C(N)N)nc1Cl
- inhibition [1]: 11.7% (inactive)
- fold change [2, 18]: 1.07 (inactive)
- fold change [2, 19]: 1.7
- cell count [2, 20]: 10400
- cell count [2, 21]: 9710
- z-score [4]: 0.335 (inactive)

SMILES: NCC[C@H](O)C(=O)N[C@@H]1C[C@H](N)[C@@H](O[C@H]2O[C@H](CN)[C@@H](O)[C@H](O)[C@H]2O)[C@H](O)[C@H]1O[C@H]1O[C@H](CO)[C@@H](O)[C@H](N)[C@H]1O
- parasite load remaining [5]: 126% (inactive)
- viability [5]: 113%
- inhibition [1]: -15.3% (inactive)
- fold change [2, 18]: 0.816 (inactive)
- fold change [2, 19]: 1.79
- cell count [2, 20]: 8210
- cell count [2, 21]: 10100
- z-score [6, 22]: -0.451 (inactive)
- z-score [6, 23]: -0.0793
- remaining NAD [7]: 10 nM (inactive)
- luciferase signal [3]: 60 AU (inactive)

SMILES: CSC(N)=NCCC[C@H](N)C(=O)O
- inhibition [1]: -13.5% (inactive)
- fold change [2, 18]: 1.1 (inactive) and 0.994 (inactive)
- fold change [2, 19]: 0.973 and 0.749
- cell count [2, 20]: 11000 and 6220
- cell count [2, 21]: 10000 and 6260
- z-score [4]: 0.215 (inactive)

SMILES: CN(C)CCCO[C@@H]1[C@H]2OC(C)(C)O[C@H]2O[C@@H]1[C@H](O)CO
- parasite load remaining [5]: 63.5% (inactive)
- viability [5]: 92.5%
- inhibition [1]: 8.75% (inactive)
- fold change [2, 18]: 0.9 (inactive)
- fold change [2, 19]: 1.16
- cell count [2, 20]: 9050
- cell count [2, 21]: 10100
- z-score [6, 22]: 0.565 (inactive)
- z-score [6, 23]: -0.271
- luciferase signal [3]: 44 AU (inactive)

SMILES: CN(N=O)C(=O)NC1C(O)OC(CO)C(O)C1O (configuration not stated)
- inhibition [1]: -8.43% (inactive)
- fold change [2, 18]: 0.895 (inactive)
- fold change [2, 19]: 0.982
- cell count [2, 20]: 7750
- cell count [2, 21]: 8650
- z-score [6, 22]: -0.392 (inactive)
- z-score [6, 23]: 0.645
- inhibition ([8]; at 0.5 µM, stronger effect = higher value): -5.09% (inactive)
- inhibition ([8]; measured here: combination with BGB IC20, at 0.005 µM): 2.88%
- inhibition ([8]; measured here: combination with BGB IC40, at 0.005 µM): -23%
- inhibition [8, 24]: 9.79%
- inhibition ([8]; measured here: combination with cisplatin, at 0.5 µM, stronger effect = higher value): 18.7%
- inhibition ([8]; measured here: combination with cisplatin, at 5 µM, stronger effect = higher value): -15%
- inhibition ([9]; BGB combo, at 5 µM): -42.3%
- inhibition ([9]; at 0.5 µM): -18.9% (inactive)
- inhibition ([9]; cisplatin combo, at 5 µM): -31.9%
- inhibition [9, 25]: -17.4%
- inhibition [9, 26]: -13.6%
- inhibition ([9]; single agent, at 5 µM): -38.9%
- inhibition ([10]; BGB IC20 combo, at 0.005 µM): -31.3%
- inhibition ([10]; BGB IC40 combo, at 0.005 µM): -16.7%
- inhibition ([10]; BGB IC40 combo, at 0.05 µM): -24.6%
- inhibition ([10]; at 0.5 µM): -5.69% (inactive)
- inhibition ([10]; cisplatin combo, at 0.05 µM): -31%
- inhibition ([10]; cisplatin combo, at 0.5 µM): -0.064%
- inhibition ([10]; cisplatin combo, at 5 µM): -5.86%
- inhibition ([10]; measured here: 5 uM single agent, at 5 µM): -8.73%
- inhibition ([11]; at 0.5 µM): -12.5% (inactive)
- inhibition [11, 24]: 0.459%
- inhibition [11, 27]: -24.7%
- inhibition ([11]; measured here: combination with cisplatin, at 5 µM): -26.7%
- inhibition ([12]; at 0.5 µM): -27.9% (inactive)
- inhibition ([12]; measured here: with BGB IC20, at 0.5 µM): -20.4%
- inhibition ([12]; measured here: with BGB IC20, at 5 µM): -14.4%
- inhibition ([12]; measured here: with cisplatin IC20, at 0.5 µM): -29.4%
- inhibition ([12]; measured here: with cisplatin IC20, at 5 µM): -17.4%
- inhibition ([12]; single agent, at 5 µM): -23.4%
- inhibition ([13]; at 0.5 µM): -6.07% (inactive)
- inhibition ([13]; measured here: BGB combination, at 0.5 µM): -5.12%
- inhibition ([13]; measured here: BGB combination, at 5 µM): 4.69%
- inhibition ([13]; measured here: cisplatin combination, at 0.5 µM): -11.2%
- inhibition ([13]; measured here: cisplatin combination, at 5 µM): 0.976%
- inhibition ([14]; at 0.5 µM): 9.28% (inactive)
- inhibition ([14]; cisplatin combination, at 0.5 µM): 2.65%
- inhibition ([14]; cisplatin combination, at 5 µM): -74.8%
- inhibition ([14]; measured here: BGB IC40 combination 0.05 uM, at 0.05 µM): -4.62%
- inhibition ([14]; single agent, at 5 µM): 14.7%
- inhibition ([15]; at 0.5 µM): 8.81% (inactive)
- inhibition ([15]; cisplatin combo, at 5 µM): -9.42%
- inhibition ([15]; measured here: BGB IC40 combination, at 0.05 µM): -16.3%
- inhibition [15, 27]: -21.8%
- inhibition ([15]; single agent, at 5 µM): -8.26%
- inhibition ([16]; at 0.5 µM): 3.09% (inactive)
- inhibition [16, 25]: -18.9%
- inhibition [16, 26]: 12.7%
- inhibition ([16]; single agent, at 0.05 µM): -1.79%
- inhibition ([16]; single agent, at 5 µM): -17.1%

SMILES: C#C[C@]1(O)CC[C@H]2[C@@H]3CCC4=C(CCC(=O)C4)[C@H]3CC[C@@]21C
- survival [17]: 25.3 (inactive)
- parasite load remaining [5]: 17.7% (inactive) and 100% (inactive)
- viability [5]: 48% and 90.5%
- inhibition [1]: -2.85% (inactive)
- fold change [2, 18]: 0.896 (inactive)
- fold change [2, 19]: 0.927
- cell count [2, 20]: 7990
- cell count [2, 21]: 8920
- z-score [6, 22]: 0.723 (inactive)
- z-score [6, 23]: 0.808
- remaining NAD [7]: 10 nM (inactive)
- luciferase signal [3]: 44 AU (inactive)

SMILES: COc1ccc(C(Cl)=C(c2ccc(OC)cc2)c2ccc(OC)cc2)cc1
- survival [17]: 4.42 (inactive)
- parasite load remaining [5]: 9.26% (inactive) and 45.4% (inactive) and 50.6% (inactive)
- viability [5]: 85.2% and 70.2% and 89.6%
- inhibition [1]: 7.15% (inactive)
- fold change [2, 18]: 0.946 (inactive) and 0.925 (inactive)
- fold change [2, 19]: 1.03 and 1.43
- cell count [2, 20]: 9940 and 11400
- cell count [2, 21]: 10500 and 12300
- z-score [6, 22]: 0.437 (inactive)
- z-score [6, 23]: 0.0944
- luciferase signal [3]: 40 AU (inactive)
